# In PubChem BioAssay (EPA / NIEHS):
# Values joined by “and” are separate entries in the source; they are usually repeats but may differ in a detail not shown here. Equal entries are not always repeated. Inconclusive results are not listed. Some structures have more than one record in an assay (separate samples or runs), and their calls can disagree. Active and inactive are the calls of the source. How the source made its calls: active means hit-call score of the fitted dose curve at least 0.9, where 1 is the maximum; inconclusive means response in the unintended direction; inactive means score below 0.9.
# Experiments:
# [1] = target: Estrogen receptor (Homo sapiens) + Estrogen receptor beta (Homo sapiens) (UniProt P03372+Q92731); assay: OT_ER_ERaERb_1440: Odyssey Thera (OT) 24-hour HEK293T Protein-Complementation Assay for Estrogen Receptor-alpha/-beta Homodimer (AID 2283356);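 further: heteromer of ER alpha and ER beta binding domains; hits raise reporter fluorescence and both agonists and antagonists give an increase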
# Method in brief: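 Heterodimerisation of ERα (aa 310-547) and ERβ (aa 263-489) ligand binding domains was tracked as fluorescence gain in stably transfected HEK293T cells following 24 h dosing, normalised to DMSO controls.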
# [2] = target: human Peroxisome Proliferator-activated Receptor alpha (PPARa), PPARA (gene 5465) (UniProt Q07869); assay: NVS_NR_hPPARa: NovaScreen (NVS) Nuclear Receptor Binding Assay for human Peroxisome Proliferator-activated Receptor alpha (PPARa) (AID 2283359);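 further: activity means loss of TR-FRET signal versus DMSO baseline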
# Method in brief: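 TR-FRET signal measured at 1 h post-dosing; loss-of-signal versus DMSO negative control taken as activity. Extracted gene-protein, cell-free format. Initial single-point duplicates at 25 uM, then concentration-response retests.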
# [3] = target: PGR (gene 5241) (UniProt P06401); assay: NVS_NR_hPR: NovaScreen (NVS) Nuclear Receptor Binding Assay for human Progestron Receptor (PR) (AID 2283360);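 further: active means loss of bound radioligand signal versus DMSO baseline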
# Method in brief: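 T47D lysate; tritiated or iodinated radioligand; scintillation count at 18 h. DMSO = negative control/baseline. Primary: 25 uM, duplicate. Secondary: concentration series for actives.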
# [4] = target: Retinoic acid receptor alpha (Homo sapiens) (UniProt P10276); assay: NVS_NR_hRARa_Agonist: NovaScreen (NVS) Nuclear Receptor Binding Assay for human Retinoic Acid Alpha Receptor Agonism (RAR) (AID 2283361)
# Method in brief: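 TR-FRET signal, 2 h post-dosing; cell-free extracted protein; DMSO = baseline, positive fitting direction; 25 uM single-point duplicate, then concentration series for actives.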
# [5] = target: human Thyroid Receptor Alpha (TRa), THRA (gene 7067) (UniProt P10827); assay: NVS_NR_hTRa_Antagonist: NovaScreen (NVS) Nuclear Receptor Binding Assay for human Thyroid Receptor Alpha Antagonism (TRa) (AID 2283362)
# Method in brief: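 Chemicals were first screened in duplicate at 25 uM, then actives were retested in concentration series. Binding to the extracted receptor was measured 1 h after dosing by AlphaLISA chemiluminescence, with decreased signal versus DMSO scored as activity.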
# [6] = target: Glucocorticoid receptor (Homo sapiens) (UniProt P04150); assay: NVS_NR_hGR: NovaScreen (NVS) Nuclear Receptor Binding Assay for human Glucocorticoid Receptor (GR) (AID 2283363);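 on AC50: activity is loss of specific radioligand binding signal relative to DMSO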
# Method in brief: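 Filter scintillation readout of tritiated/iodinated radioligand displaced by test chemical; cell-free extracted protein; 16 h. DMSO = negative control/baseline. Duplicate single-point 25 uM screen, then concentration-response on actives.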
# [7] = target: Nuclear receptor subfamily 1 group I member 2 (Homo sapiens) (UniProt O75469); assay: NVS_NR_hPXR: NovaScreen (NVS) Nuclear Receptor Binding Assay for human Pregnane X Receptor (PXR) (AID 2283365);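 further: a drop in FRET signal versus DMSO baseline means the compound binds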
# Method in brief: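 Binding was measured by time-resolved fluorescence resonance energy transfer after a 2 h exposure of extracted human PXR protein without cells. Compounds were first tested at 25 uM in duplicate, with concentration series for actives; DMSO defined baseline.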
# [8] = target: Peroxisome proliferator-activated receptor gamma (Homo sapiens) (UniProt P37231); assay: NVS_NR_hPPARg: NovaScreen (NVS) Nuclear Receptor Binding Assay for human Peroxisome Proliferator-activated Receptor gamma (PPARg) (AID 2283370)
# Method in brief: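 Fluorescence polarization measures competitive binding to extracted PPARg in a cell-free format. Reading is taken at 2 h; activity is signal loss relative to DMSO. Screening at 25 uM in duplicate preceded confirmatory dose series.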
# [9] = target: Androgen Receptor/SRC-1 Co-activator, AR (gene 367) (UniProt P10275); assay: OT_AR_ARSRC1_0480: Odyssey Thera (OT) 8-hour HEK293T Protein-Complementation Assay for Androgen Receptor/SRC-1 Co-activator (AID 2283354);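 further: hits raise the complementation signal above DMSO so AC50 marks enhancers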
# Method in brief: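 Split-Venus PCA, stable HEK293T, AR/SRC-1 fusions; 8 h exposure. Readout: 488nm N/C fluorescence ratio, ≥400 cells/image; fitted upward vs DMSO baseline.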
# [10] = target: Retinoic acid receptor alpha (Homo sapiens) (UniProt P10276); assay: NVS_NR_hRAR_Antagonist: NovaScreen (NVS) Nuclear Receptor Binding Assay for human Retinoic Acid Alpha Receptor Antagonism (RAR) (AID 2283358)
# Method in brief: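 Read-out: time-resolved FRET binding signal, 2 h post-dose, cell-free extracted protein. Antagonism scored as signal loss versus DMSO negative control. Primary single-concentration screen at 25 uM in duplicate; concentration series for actives.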
# [11] = target: human Adenosine Transporter (Adot), SLC29A1 (gene 2030) (UniProt Q99808); assay: NVS_TR_hAdoT: NovaScreen (NVS) Transporter Assay for human Adenosine Transporter (Adot) (AID 2283368)
# Method in brief: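 Binding displacement on U937 extracted protein, read 1 h post-dose by filtration and scintillation counting. Primary duplicate test at 25 uM, then singleton concentration series with 50 uM top; DMSO baseline.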
# [12] = target: human Serotonin Transporter (SERT), SLC6A4 (gene 6532) (UniProt P31645); assay: NVS_TR_hSERT: NovaScreen (NVS) Transporter Assay for human Serotonin Transporter (SERT) (AID 2283372)
# Method in brief: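 Human platelet membrane preparation; displacement of radioligand from serotonin transporter measured after 1 h by filtration and scintillation counting. Single 25 uM duplicate screen, then concentration series for actives, with DMSO as negative baseline.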
# [13] = target: rat Serotonin Transporter (SERT), Slc6a4 (gene 25553) (UniProt P31652); assay: NVS_TR_rSERT: NovaScreen (NVS) Transporter Assay for rat Serotonin Transporter (SERT) (AID 2283375)
# Method in brief: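 Steps: rat forebrain membranes dosed with chemical (25 uM duplicate primary; concentration series for actives); 1 h incubation; labelled ligand bound, filtered, counted by scintillation. Activity scored as signal loss vs DMSO.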
# [14] = target: guinea pig Sigma Receptor, Non-selective Binding, SIGMAR1 (gene 100135589) (UniProt Q60492); assay: NVS_OR_gSIGMA_NonSelective: NovaScreen (NVS) Nuclear Receptor Binding Assay for guinea pig Sigma Receptor, Non-selective Binding (AID 2283367)
# Method in brief: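 Membranes from guinea pig brain incubated with radioligand and test chemical for 1 h, then filtered and scintillation-counted. Duplicate primary testing at 25 uM, with concentration-series follow-up for actives.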
# [15] = tested on: guinea pig Dopamine Transporter (DAT), gene 100714898; assay: NVS_TR_gDAT: NovaScreen (NVS) Transporter Assay for guinea pig Dopamine Transporter (DAT) (AID 2283369);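 further: active compounds lower bound radioligand signal relative to DMSO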
# Method in brief: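 Test chemicals were incubated 2 h with guinea pig striatal membranes and a radioligand; bound label was separated by filtration and counted. Screening ran at 25 uM, followed by concentration-response testing to a 50 uM maximum.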
# [16] = target: human Dopamine Transporter (DAT), SLC6A3 (gene 6531) (UniProt Q01959); assay: NVS_TR_hDAT: NovaScreen (NVS) Transporter Assay for human Dopamine Transporter (DAT) (AID 2283374);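 further: activity means loss of bound radioligand signal relative to DMSO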
# Method in brief: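 hDAT membranes + tritiated/iodinated radioligand, competitive displacement; 1 h; filter scintillation readout. Single conc 25 uM (duplicate), then conc-response for actives. DMSO = negative control.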
# [17] = target: Norway rat Vesicular Monoamine Transporter (VMAT2), neurotransmitter transporter, Slc18a2 (gene 25549) (UniProt Q01827); assay: NVS_TR_rVMAT2: NovaScreen (NVS) Transporter Assay for Norway rat Vesicular Monoamine Transporter (VMAT2), neurotransmitter transporter (AID 2283376);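 further: actives lower the bound radioligand signal below the DMSO level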
# Method in brief: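 Filter-based scintillation counting of radioligand bound to rat forebrain-derived VMAT2 protein, cell-free, 1 h post-dose. Signal loss relative to DMSO control scored; single-concentration duplicate screen (25 uM) followed by concentration-response testing of actives.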
# [18] = target: rat Androgen Receptor (AR), Ar (gene 24208) (UniProt P15207); assay: NVS_NR_rAR: NovaScreen (NVS) Nuclear Receptor Binding Assay for rat Androgen Receptor (AR) (AID 2283366)
# Method in brief: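 Actives from a duplicate single-concentration (25 uM) primary run went on to concentration series. Displacement of radioligand was counted by filtration and scintillation, 18 h post-dose, using prostate extracts from testosterone-pretreated rats, with DMSO as baseline.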
# Chain of Glucocorticoid receptor (Homo sapiens) (P04150 whole entry, looked up): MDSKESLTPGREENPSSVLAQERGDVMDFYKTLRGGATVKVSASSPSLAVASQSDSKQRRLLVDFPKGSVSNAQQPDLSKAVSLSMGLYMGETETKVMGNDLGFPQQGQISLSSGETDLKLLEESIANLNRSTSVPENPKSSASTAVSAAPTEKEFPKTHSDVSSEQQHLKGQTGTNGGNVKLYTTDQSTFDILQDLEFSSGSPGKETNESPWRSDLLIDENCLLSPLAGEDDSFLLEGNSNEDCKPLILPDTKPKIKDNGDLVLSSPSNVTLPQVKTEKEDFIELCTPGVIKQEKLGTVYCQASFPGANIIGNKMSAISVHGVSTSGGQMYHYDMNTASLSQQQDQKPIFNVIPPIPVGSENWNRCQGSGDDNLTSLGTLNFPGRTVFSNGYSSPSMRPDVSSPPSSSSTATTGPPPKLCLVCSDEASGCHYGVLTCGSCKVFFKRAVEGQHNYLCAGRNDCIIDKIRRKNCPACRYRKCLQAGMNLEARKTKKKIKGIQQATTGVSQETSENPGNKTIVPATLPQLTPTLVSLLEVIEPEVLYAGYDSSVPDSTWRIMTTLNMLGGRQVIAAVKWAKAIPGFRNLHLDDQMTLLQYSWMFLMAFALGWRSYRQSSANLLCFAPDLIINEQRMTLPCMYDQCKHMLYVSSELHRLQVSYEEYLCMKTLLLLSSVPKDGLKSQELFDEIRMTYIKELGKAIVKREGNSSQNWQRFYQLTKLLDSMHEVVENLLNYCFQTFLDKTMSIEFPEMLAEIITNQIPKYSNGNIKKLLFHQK
# Chain of guinea pig Sigma Receptor, Non-selective Binding, SIGMAR1 (gene 100135589) (Q60492 whole entry, looked up): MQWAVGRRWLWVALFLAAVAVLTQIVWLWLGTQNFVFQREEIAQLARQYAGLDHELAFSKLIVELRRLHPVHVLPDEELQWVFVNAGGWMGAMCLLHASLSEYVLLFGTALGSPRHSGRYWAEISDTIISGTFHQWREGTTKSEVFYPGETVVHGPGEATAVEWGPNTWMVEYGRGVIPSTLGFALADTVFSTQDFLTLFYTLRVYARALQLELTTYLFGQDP
# Chain of human Adenosine Transporter (Adot), SLC29A1 (gene 2030) (Q99808 whole entry, looked up): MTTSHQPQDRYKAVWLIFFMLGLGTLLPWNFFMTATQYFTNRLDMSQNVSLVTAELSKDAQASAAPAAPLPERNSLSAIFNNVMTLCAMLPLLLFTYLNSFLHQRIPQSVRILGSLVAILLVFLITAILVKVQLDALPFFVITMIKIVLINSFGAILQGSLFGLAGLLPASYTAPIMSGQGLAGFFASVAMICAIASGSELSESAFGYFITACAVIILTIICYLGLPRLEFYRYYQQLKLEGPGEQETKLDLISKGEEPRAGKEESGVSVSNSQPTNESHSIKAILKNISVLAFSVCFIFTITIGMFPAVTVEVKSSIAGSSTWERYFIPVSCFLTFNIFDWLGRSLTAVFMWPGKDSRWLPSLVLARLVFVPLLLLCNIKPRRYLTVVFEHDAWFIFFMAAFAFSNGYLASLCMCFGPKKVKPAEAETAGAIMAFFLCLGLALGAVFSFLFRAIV
# Chain of Peroxisome proliferator-activated receptor gamma (Homo sapiens) (P37231 whole entry, looked up): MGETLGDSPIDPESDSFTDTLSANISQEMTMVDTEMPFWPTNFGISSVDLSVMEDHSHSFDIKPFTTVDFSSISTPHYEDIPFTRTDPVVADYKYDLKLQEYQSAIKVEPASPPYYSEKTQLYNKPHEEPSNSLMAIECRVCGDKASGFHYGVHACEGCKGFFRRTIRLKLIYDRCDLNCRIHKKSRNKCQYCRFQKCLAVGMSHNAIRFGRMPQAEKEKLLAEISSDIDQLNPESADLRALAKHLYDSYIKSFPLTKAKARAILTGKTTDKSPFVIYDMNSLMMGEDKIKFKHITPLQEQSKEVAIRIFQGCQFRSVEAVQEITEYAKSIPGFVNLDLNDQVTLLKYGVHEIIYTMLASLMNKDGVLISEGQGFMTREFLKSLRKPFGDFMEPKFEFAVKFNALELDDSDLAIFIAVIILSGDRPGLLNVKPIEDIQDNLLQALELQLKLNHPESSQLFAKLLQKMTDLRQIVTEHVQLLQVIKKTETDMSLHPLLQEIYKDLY
# Chain of Norway rat Vesicular Monoamine Transporter (VMAT2), neurotransmitter transporter, Slc18a2 (gene 25549) (Q01827 whole entry, looked up): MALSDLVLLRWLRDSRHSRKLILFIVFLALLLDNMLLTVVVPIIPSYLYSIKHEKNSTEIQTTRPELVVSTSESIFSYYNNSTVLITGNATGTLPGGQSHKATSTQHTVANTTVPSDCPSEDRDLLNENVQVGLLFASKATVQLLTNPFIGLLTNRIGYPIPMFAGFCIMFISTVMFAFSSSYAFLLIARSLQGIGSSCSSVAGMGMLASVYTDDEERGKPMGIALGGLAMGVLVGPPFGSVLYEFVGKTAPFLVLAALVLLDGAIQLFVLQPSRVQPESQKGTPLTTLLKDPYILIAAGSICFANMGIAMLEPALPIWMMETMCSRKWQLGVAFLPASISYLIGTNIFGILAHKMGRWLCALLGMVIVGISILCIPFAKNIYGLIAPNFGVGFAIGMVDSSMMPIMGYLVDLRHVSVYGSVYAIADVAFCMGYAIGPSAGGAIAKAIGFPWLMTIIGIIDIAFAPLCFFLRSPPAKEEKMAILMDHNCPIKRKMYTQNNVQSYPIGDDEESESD
# Chain of human Dopamine Transporter (DAT), SLC6A3 (gene 6531) (Q01959 whole entry, looked up): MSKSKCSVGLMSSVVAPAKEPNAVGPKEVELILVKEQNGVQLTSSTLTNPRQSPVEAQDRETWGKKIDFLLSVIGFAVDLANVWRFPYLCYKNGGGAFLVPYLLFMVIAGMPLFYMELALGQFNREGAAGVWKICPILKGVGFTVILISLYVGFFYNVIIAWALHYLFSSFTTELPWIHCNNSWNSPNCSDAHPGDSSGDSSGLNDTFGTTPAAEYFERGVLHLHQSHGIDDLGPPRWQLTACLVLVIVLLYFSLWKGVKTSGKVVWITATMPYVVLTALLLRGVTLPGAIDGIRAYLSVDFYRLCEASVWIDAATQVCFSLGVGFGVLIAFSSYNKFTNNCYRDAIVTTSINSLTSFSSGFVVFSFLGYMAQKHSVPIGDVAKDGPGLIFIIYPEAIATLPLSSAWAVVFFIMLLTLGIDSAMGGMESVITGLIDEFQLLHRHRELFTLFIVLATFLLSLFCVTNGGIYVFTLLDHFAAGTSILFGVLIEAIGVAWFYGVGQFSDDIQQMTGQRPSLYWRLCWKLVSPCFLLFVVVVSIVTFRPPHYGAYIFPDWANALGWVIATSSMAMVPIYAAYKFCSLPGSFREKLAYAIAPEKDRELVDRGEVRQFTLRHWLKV
# Chain of rat Serotonin Transporter (SERT), Slc6a4 (gene 25553) (P31652 whole entry, looked up): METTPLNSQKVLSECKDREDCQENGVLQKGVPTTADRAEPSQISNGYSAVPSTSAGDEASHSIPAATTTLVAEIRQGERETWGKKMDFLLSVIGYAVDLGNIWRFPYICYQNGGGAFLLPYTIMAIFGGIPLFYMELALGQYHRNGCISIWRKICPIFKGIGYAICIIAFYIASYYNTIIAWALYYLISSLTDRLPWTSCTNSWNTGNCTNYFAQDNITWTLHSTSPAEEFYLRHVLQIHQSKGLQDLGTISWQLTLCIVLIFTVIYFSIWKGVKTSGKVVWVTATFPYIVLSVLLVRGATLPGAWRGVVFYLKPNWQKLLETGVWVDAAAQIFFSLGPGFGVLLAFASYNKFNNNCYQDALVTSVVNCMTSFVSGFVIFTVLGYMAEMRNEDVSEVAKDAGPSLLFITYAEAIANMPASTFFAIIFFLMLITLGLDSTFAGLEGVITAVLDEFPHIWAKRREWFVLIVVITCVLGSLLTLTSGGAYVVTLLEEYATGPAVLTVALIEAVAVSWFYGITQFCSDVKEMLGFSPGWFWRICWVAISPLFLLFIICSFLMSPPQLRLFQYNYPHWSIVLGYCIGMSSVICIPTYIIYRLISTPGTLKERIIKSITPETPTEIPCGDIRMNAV
# Chain of Estrogen receptor (Homo sapiens) + Estrogen receptor beta (Homo sapiens) (P03372 whole entry, looked up, the tested form may be a part): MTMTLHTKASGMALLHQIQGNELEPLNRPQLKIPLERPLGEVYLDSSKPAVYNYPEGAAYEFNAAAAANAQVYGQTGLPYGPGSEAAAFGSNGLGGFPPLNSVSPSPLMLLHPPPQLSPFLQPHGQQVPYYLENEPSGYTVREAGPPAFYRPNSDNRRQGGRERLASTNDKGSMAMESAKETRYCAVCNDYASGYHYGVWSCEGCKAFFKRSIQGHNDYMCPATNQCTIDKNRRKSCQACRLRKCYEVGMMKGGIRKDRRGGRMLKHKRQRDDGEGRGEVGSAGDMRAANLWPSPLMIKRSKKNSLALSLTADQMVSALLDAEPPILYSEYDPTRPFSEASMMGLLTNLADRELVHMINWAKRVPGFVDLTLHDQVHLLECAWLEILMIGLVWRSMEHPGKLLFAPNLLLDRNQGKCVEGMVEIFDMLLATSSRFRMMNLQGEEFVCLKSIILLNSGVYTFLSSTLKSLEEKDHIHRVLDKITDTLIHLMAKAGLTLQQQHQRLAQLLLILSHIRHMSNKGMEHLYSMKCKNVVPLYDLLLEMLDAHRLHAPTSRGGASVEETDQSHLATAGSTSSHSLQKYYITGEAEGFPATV
# Chain of Estrogen receptor (Homo sapiens) + Estrogen receptor beta (Homo sapiens) (Q92731 whole entry, looked up, the tested form may be a part): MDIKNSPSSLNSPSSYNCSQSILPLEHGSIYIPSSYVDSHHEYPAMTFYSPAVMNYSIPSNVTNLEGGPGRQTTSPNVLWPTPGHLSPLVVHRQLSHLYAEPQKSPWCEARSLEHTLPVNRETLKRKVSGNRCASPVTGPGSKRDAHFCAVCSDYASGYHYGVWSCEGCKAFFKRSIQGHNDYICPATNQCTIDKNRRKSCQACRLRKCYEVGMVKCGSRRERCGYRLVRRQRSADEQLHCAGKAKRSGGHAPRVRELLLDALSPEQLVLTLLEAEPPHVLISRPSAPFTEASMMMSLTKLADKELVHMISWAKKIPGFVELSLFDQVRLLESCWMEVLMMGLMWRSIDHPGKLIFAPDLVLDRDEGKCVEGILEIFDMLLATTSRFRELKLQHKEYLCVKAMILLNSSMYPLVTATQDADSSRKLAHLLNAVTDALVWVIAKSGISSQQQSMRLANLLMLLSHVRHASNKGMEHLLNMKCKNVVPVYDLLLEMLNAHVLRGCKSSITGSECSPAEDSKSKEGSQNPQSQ
smiles,measurement,setting,value
CCCN(CCC)c1c([N+](=O)[O-])cc(S(N)(=O)=O)cc1[N+](=O)[O-],outcome,[1],inactive
same,outcome,[2],inactive
same,AC50,[3],4.36 µM (active)
same,outcome,[4],inactive
same,outcome,[5],inactive
same,outcome,[6],inactive
same,AC50,[7],6.68 µM (active)
same,AC50,[8],0.0071 µM (active)
same,outcome,[8],inactive
CS/C(C)=N/OC(=O)N(C)SN(C)C(=O)O/N=C(\C)SC,AC50,[9],72.2 µM (active)
same,outcome,[1],inactive
COP(=S)(OC)Oc1nc(Cl)c(Cl)cc1Cl,outcome,[1],inactive
same,outcome,[10],inactive
COc1nc(C)nc(NC(=O)NS(=O)(=O)c2ccccc2CCC(F)(F)F)n1,AC50,[11],0.0855 µM (active)
same,outcome,[11],inactive
same,outcome,[8],inactive
same,outcome,[12],inactive
same,outcome,[13],inactive
CCNc1nc(Cl)nc(NC(C)C)n1,outcome,[1],inactive
same,outcome,[3],inactive
same,outcome,[5],inactive
same,outcome,[6],inactive
same,outcome,[8],inactive
CNC(=O)ON=CC(C)(C)SC,outcome,[3],inactive
same,outcome,[6],inactive
CC1COC(Cn2cncn2)(c2ccc(Oc3ccc(Cl)cc3)cc2Cl)O1 (stereo not drawn),outcome,[1],inactive
same,outcome,[3],inactive
same,AC50,[6],1.89 µM (active)
same,AC50,[14],1.27 µM (active)
same,AC50,[15],12.3 µM (active)
same,AC50,[16],2.93 µM (active)
same,outcome,[17],inactive
CC(Oc1ccc(Cl)cc1Cl)C(=O)O (stereo not drawn),outcome,[10],inactive
CCc1nn(C)c(C(=O)NCc2ccc(C(C)(C)C)cc2)c1Cl,outcome,[1],inactive
same,AC50,[14],16.2 µM (active)
same,AC50,[16],6.22 µM (active)
CNC(=S)S,outcome,[1],inactive
same,outcome,[6],inactive
same,outcome,[7],inactive
same,outcome,[14],inactive
C=CCC1=C(C)[C@@H](OC(=O)[C@@H]2[C@@H](C=C(C)C)C2(C)C)CC1=O,outcome,[7],inactive
same,AC50,[14],37.4 µM (active)
same,AC50,[15],20.3 µM (active)
same,AC50,[16],18.6 µM (active)
OC(c1ccc(Cl)cc1)(c1cncnc1)c1ccccc1Cl (stereo not drawn),AC50,[1],12.1 µM (active)
same,AC50,[6],8.34 µM (active)
same,outcome,[14],inactive
same,AC50,[16],0.944 µM (active)
CCOC(=O)C(Cl)Cc1cc(-n2nc(C)n(C(F)F)c2=O)c(F)cc1Cl (stereo not drawn),outcome,[17],inactive
CCOP(=S)(OCC)SCn1c(=O)oc2cc(Cl)ccc21,outcome,[1],inactive
same,outcome,[3],inactive
O=C(O)COc1nc(Cl)c(Cl)cc1Cl,outcome,[8],inactive
CCNc1nc(Cl)nc(NCC)n1,outcome,[1],inactive
same,outcome,[6],inactive
same,outcome,[8],inactive
CON(C)C(=O)Nc1ccc(Cl)c(Cl)c1,outcome,[3],inactive
same,AC50,[6],8.61 µM (active)
same,outcome,[7],inactive
same,AC50,[14],12 µM (active)
same,outcome,[8],inactive
same,AC50,[16],13.4 µM (active)
CCOc1cc(Oc2ccc(C(F)(F)F)cc2Cl)ccc1[N+](=O)[O-],outcome,[1],inactive
same,AC50,[16],6.37 µM (active)
CCCCNC(=O)OCC#CI,AC50,[2],6.55 µM (active)
same,outcome,[3],inactive
same,outcome,[5],inactive
same,outcome,[8],inactive
same,AC50,[17],1.59 µM (active) and 4.96 µM (active)
Cc1c(F)c(F)c(COC(=O)C2C(/C=C(\Cl)C(F)(F)F)C2(C)C)c(F)c1F (stereo not drawn),outcome,[1],inactive
same,AC50,[16],8.33 µM (active)
C=CCC1=C(C)C(OC(=O)C2C(C=C(C)C)C2(C)C)CC1=O (stereo not drawn),outcome,[6],inactive
same,AC50,[15],26.2 µM (active)
same,outcome,[15],inactive
same,AC50,[8],39.1 µM (active)
same,outcome,[8],inactive
same,AC50,[16],7.76 µM (active) and 487 nM (active) and 23.7 µM (active)
same,outcome,[16],inactive
COC(=O)N(OC)c1ccccc1COc1ccn(-c2ccc(Cl)cc2)n1,outcome,[1],inactive
same,AC50,[6],2.01 µM (active)
N#CC(CCc1ccc(Cl)cc1)(Cn1cncn1)c1ccccc1 (stereo not drawn),outcome,[1],inactive
same,outcome,[18],inactive
same,outcome,[11],inactive
same,AC50,[16],7.06 µM (active)
CCON=C(CC)C1=C(O)CC(c2c(C)cc(C)cc2C)CC1=O (stereo not drawn),outcome,[10],inactive
same,outcome,[14],inactive
COc1cnc(OC)n2nc(NS(=O)(=O)c3c(OCC(F)F)cccc3C(F)(F)F)nc12,outcome,[8],inactive
C#CCOS(=O)OC1CCCCC1Oc1ccc(C(C)(C)C)cc1 (stereo not drawn),outcome,[1],inactive
same,outcome,[5],inactive
same,AC50,[6],16.5 µM (active)
same,AC50,[15],15.6 µM (active)
same,outcome,[8],inactive
same,AC50,[16],9.17 µM (active)
COc1nc(NC(C)C)nc(NC(C)C)n1,outcome,[1],inactive
same,outcome,[12],inactive
same,outcome,[13],inactive
CCCCC(CC)COC(=O)c1ccccc1C(=O)OCC(CC)CCCC (stereo not drawn),AC50,[1],50 µM (active)
same,outcome,[5],inactive
same,AC50,[6],8.8 µM (active)
same,outcome,[8],inactive
same,outcome,[17],inactive
Fc1ccc(Oc2ccnc3cc(Cl)cc(Cl)c23)cc1,outcome,[1],inactive
same,AC50,[15],13.8 µM (active)
same,AC50,[16],9.77 µM (active)
